In PubChem BioAssay AID488890 (Southern Research Specialized Biocontainment Screening …, 2010):
About 1,300 (0.41%) of roughly 320,000 compounds were called active. Not shown: some 3% with an inconclusive outcome. The rule behind the calls is not given here. Not all results are given here. Results with a measured potency or affinity are listed apart.

assay: growth inhibition of non-replicating M. tuberculosis (AID 488890); conditions: Mycobacterium tuberculosis non-replicating, at 25 µM, stronger effect = higher value;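 note: plate controls were DMSO cells for no effect and high antibiotic wells for full effect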

Row | SMILES | inhibition
1 | O=C(O)CC(NC(=O)c1cccc(F)c1)c1ccc(OC2CCCC2)cc1 (stereo not drawn) | -8.15%
2 | CCCCC(=O)Nc1ccc(C(=O)c2ccccc2)cc1 | -5.55%
3 | CCn1cc(CNC(=S)Nc2cccc(Cl)c2C)cn1 | 72.5%
4 | C/C=C\C(=O)Nc1cccc(C2=NOC3(C2)C[C@@H](C(N)=O)N(C(=O)C2(C)CC2)C3)c1 (stereo partly drawn) | 2.93%
5 | CC(=O)Nc1ccc(NC(=O)CN(C)S(=O)(=O)c2ccc3nc(C)sc3c2)cc1 | 6.18%
6 | CCC(=O)Nc1nc2c(OC)ccc(C)c2s1 | -15%
7 | COc1ccc(OC)c2sc(NC(=O)CCSc3ccccc3)nc12 | 14.7%
8 | COc1ccc(CNC(=O)C(=O)NCC2OCCN2S(=O)(=O)c2ccc3c(c2)OCCO3)cc1 (stereo not drawn) | -1.2%
9 | CCOc1ccc(NC(=O)CCNS(=O)(=O)c2ccc3c(c2)CC(C)N3C(C)=O)cc1 (stereo not drawn) | -1.02%
10 | CCOC(=O)C1CCN(Cc2ccc(OCc3ccccc3)c(OC)c2)CC1 | 6.11%
11 | Cc1ccc(N2NC(=O)/C(=C/c3ccc(-c4ccc(Cl)c(C(=O)O)c4)o3)C2=O)cc1 | 26.2%
12 | CCN1C(=O)N/C(=C/c2ccc(Sc3ccc(C)cc3)o2)C1=O | 39.1%
13 | O=C1NN(c2ccccc2)C(=O)/C1=C/c1ccc(-c2ccc(C(=O)O)cc2)o1 | 37.2%
14 | CC1=CN2C(=N)/C(=C/c3ccc(Sc4ccc(C)cc4)o3)C(=O)N=C2S1 | -10.5%
15 | CCN(CC)C(=O)COc1ccc(-c2ccccc2)cc1 | 37.2%
16 | CC(C)C(C)NC(=O)COc1ccc(-c2ccccc2)cc1 (stereo not drawn) | -4.32%
17 | CC(NC(=O)COc1ccc(Br)cc1)C1CCCO1 (stereo not drawn) | 0.437%
18 | COc1ccc(CCC(=O)NC(C)C2CCCO2)cc1 (stereo not drawn) | -3.51%
19 | CCC(CC)n1[nH]c(=O)c2c(C)cc(C)nc21 | -4.61%
20 | CCCc1nc(SCC(=O)NC2CC2)c2c(C)c(C)sc2n1 | 6%
21 | CC[C@@]12C(=O)N(c3cccc(Br)c3)C(=O)N1[C@H](c1cccc(C)c1)[C@@H]1C(=O)N(Cc3ccccc3)C(=O)[C@@H]12 | 23.5%
22 | O=C(c1ncc[nH]1)c1cccs1 | -0.79%
23 | CCOC(=O)C1CCCN(Cc2ccccc2Cl)C1 (stereo not drawn) | 21.6%
24 | CC(NCc1ccc(Cl)cc1)C(O)c1ccccc1 (stereo not drawn) | 12.6%
25 | CC(NCc1cccc(OCc2ccccc2)c1)C(O)c1ccccc1 (stereo not drawn) | 63.5%

Row | SMILES | inhibition
26 | Cn1c(Cc2ccccc2)nnc1SCc1ccc(C(=O)O)cc1 | -12%
27 | COn1c2c(c3c4no[n+]([O-])c4ccc31)CCCC2 | -5.21%
28 | CCOC(=O)c1c(C)n(OC)c2ccc3c(no[n+]3[O-])c12 | -0.23%
29 | CCCCC(=O)Nc1c2c(nn1-c1cccc(C)c1C)CS(=O)(=O)C2 | -2.3%
30 | COc1cc(C(=O)NCc2ccccn2)ccc1OCc1c(C)noc1C | -3.19%
31 | O=C1N(CCCN2C(=O)C3(OCCO3)c3ccccc32)c2ccccc2C12OCCO2 | 0.91%
32 | C=CCN1C(=O)C2(NC(=O)c3ccccc3N2)c2ccccc21 (stereo not drawn) | -5.15%
33 | O=C1N(CCCCN2C(=O)C3(OCCO3)c3ccccc32)c2ccccc2C12OCCO2 | 5.68%
34 | C=CCN1C(=O)C2(OCCCO2)c2ccccc21 | 11.8%
35 | COc1ccccc1C(=O)N1CCN(C2CCN(Cc3ccccc3)CC2)CC1 | -21.9%
36 | COc1ccc(OC(C)C(=O)NC(C)c2ccccc2)cc1 (stereo not drawn) | -7.62%
37 | O=C1CCCC(O)=C1C=Nc1cccc(C(F)(F)F)c1 | -1.35%
38 | O=C1CCCC(O)=C1C=Nc1ccc(O)cc1 | 17.3%
39 | CC(C)CN(C(=O)COC(=O)c1ccccn1)c1c(N)n(Cc2ccccc2)c(=O)[nH]c1=O | -2.29%
40 | C=CCOc1ccc(C2CC(C)=NN2c2ccccc2)cc1 (stereo not drawn) | 35.9%
41 | CCOC(=O)C1=NN(c2ccccc2)C(c2ccccc2)CC1=O (stereo not drawn) | 12.4%
42 | Cc1ccc(C)c(S(=O)(=O)N2CCN(C(=O)CCC(=O)NCc3ccc(Cl)cc3)CC2)c1 | 6.7%
43 | NC(=O)c1ccc(NC(=O)COC(=O)C2CC(=O)N(Cc3ccccc3)C2)cc1 (stereo not drawn) | -1.36%
44 | Cc1nn2c(NCCCN(C)C)c3c(nc2c1-c1ccccc1)CCC3 | -10.7%
45 | Cc1nn2c(NCCCN(C)C)c3c(nc2c1-c1ccccc1)CCCC3 | 73.4%
46 | CCO/C=C1/C(=O)N(C(C)=O)c2ccccc21 | -5.81%
47 | COc1ccc(-c2nnc(-c3ccc(F)cc3)o2)cc1 | 76.7%
48 | Fc1ccc(-c2nnc(-c3ccc(Cl)cc3)o2)cc1 | 72.1%
49 | CN(C)c1ccc(-c2nnc(-c3cccs3)o2)cc1 | 48.7%
50 | c1ccc(-c2nnc(-c3ccccc3)o2)cc1 | 66.5%

Row | SMILES | inhibition
51 | Cc1ccc(-c2nnc(-c3ccccc3Br)o2)cc1 | 78.7%
52 | Cc1cccc(-c2nnc(-c3ccccc3)o2)c1 | 79.9%
53 | COc1ccc(-c2nnc(-c3cccs3)o2)cc1OC | 60.7%
54 | COc1ccccc1-c1nnc(-c2ccc(N3CCOCC3)cc2)o1 | 18.5%
55 | Cc1cc(=O)oc2ccc(OC(C)C(=O)O)cc12 (stereo not drawn) | -4.21%
56 | Cn1cc(C(=O)C(=O)N2CCCC2)c2ccccc21 | -3.83%
57 | Cc1nc(N/N=C/c2ccccc2)nc(N(C)c2ccccc2)c1[N+](=O)[O-] | -0.99%
58 | CC(=O)Nc1ccc(Nc2nc(C)c([N+](=O)[O-])c(N(C)c3ccccc3)n2)cc1 | 71.5%
59 | CC(=O)c1cccc(OCc2cc(C(=O)NCc3nc(C)c(C)s3)no2)c1 | -3.04%
60 | COc1ccc(NC(=O)COc2ccc(C(=O)NCc3cccnc3)cc2OC)cc1 | 10.8%
61 | O=C(O)c1c2c(nc3ccccc13)-c1ccccc1CC2 | -7.78%
62 | O=C(OCC(=O)N1CCN(c2ccccc2)CC1)c1ccccn1 | -2.7%
63 | O=C(OCC(=O)N1CCN(c2ccccc2)CC1)c1ccc(Cl)nc1 | 60.4%
64 | O=C(OCC(=O)N1CCCC1)c1cnc(Cl)c(Cl)c1 | 7.3%
65 | O=C(OCC(=O)N1CCCCC1)c1ccc2ccccc2n1 | 50%
66 | Clc1ccc(N2CCN(c3ccnc(Cl)n3)CC2)cc1 | 53%
67 | COCCCNC(=O)c1c(N)n(-c2ccc3c(c2)OCO3)c2nc3ccccc3nc12 | -12.5%
68 | O=C(NC1CCCCC1)c1cc(-c2ccc(Cl)cc2)on1 | -0.38%
69 | O=C(Nc1ccccc1)c1cccc2c(Br)cccc12 | -8.76%
70 | CCc1ccc(/C(C)=N/NC(=O)c2ccccn2)cc1 | 27%
71 | Cc1ccc(N=CC2=C(O)CC(c3ccccc3Cl)CC2=O)cc1 (stereo not drawn) | 2.23%
72 | O=C(Nc1ccc(Br)cc1F)c1sccc1-n1cccc1 | 0.35%
73 | COc1ccccc1C(=O)Nc1c2c(nn1-c1ccc([N+](=O)[O-])cc1)CS(=O)(=O)C2 | -26.7%
